Compounds with a hit are over-represented: about 0.55% of the library has one in this group of screens.
EPAC2 agonist – activates human EPAC2 exchange factor; Q8WZA2; EPAC2 activation, biochemical qHTS; response scale: 100% = 6.5 mM cAMP response; Potency, µM (series often up to 154 µM), most hits filed as activators; actives 0.079% (n = 360,000); AID 720711; note: nearly all actives have a fitted effect of over 50% in size
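In this primary screen, activation is scored as increased exchange of BODIPY-GDP from Rap1B by 100 nM EPAC2, with 50 uM GDP as competitor. Signal is normalized to the 6.5 mM cAMP agonist control.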
HEK293 tox – cytotoxic in the GLP-1 receptor inverse agonist counter-screen. HEK293 cAMP-luciferase reporter cells, luminescence, 24 h. Potency, µM (titrated, usually from 38.3 µM), usual class: inhibitors. actives 0.13% (n = 410,000);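 note: loss of luciferase light is scored as toxicity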
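Cells in DMEM/10% Nu serum/1% pen-strep, 1536-well format. Pre-incubated 12 h, dosed with 23 nL compound, incubated a further 24 h. Luciferase detection, 12 min at room temp, luminescence.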
USP1 inh – blocks the human USP1/UAF1 deubiquitinase complex; O94782; recombinant USP1/UAF1, Ub-Rhodamine cleavage fluorescence; Potency, µM (series often up to 57.1 µM), most hits filed as inhibitors; actives 0.23% (n = 390,000); note: nearly all actives have a fitted effect of over 60% in size
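USP1/UAF1 complex (1 nM) preincubated 15 min at room temperature with compound, then Ub-Rho substrate (150 nM final) added. Kinetic fluorescence at 480/540 nm over 6 reads at 60 s intervals; 50 mM HEPES pH 7.8, 0.5 mM EDTA, 0.1 mg/ml BSA, 1 mM TCEP, 0.01% Tween-20.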
EPAC2 antag – blocks human EPAC2 exchange factor; Q8WZA2; EPAC2 GEF exchange of Rap1B-BODIPY-GDP, fluorescence; Potency, µM (highest dose often 114 µM), usual class: inhibitors; actives 0.18% (n = 360,000); AID 720708; note: nearly all actives have a fitted effect of over 45% in size
EPAC1 antagonist – EPAC1 (human) antagonism | O95398 | EPAC1 GEF assay, Rap1b-BODIPY-GDP exchange fluorescence | Potency, µM (highest dose often 115 µM), hits mostly inhibitors | actives 0.14% (n = 360,000) | AID 720709; note: nearly all actives have a fitted effect of over 50% in size
Target sequence (O95398 whole entry, looked up): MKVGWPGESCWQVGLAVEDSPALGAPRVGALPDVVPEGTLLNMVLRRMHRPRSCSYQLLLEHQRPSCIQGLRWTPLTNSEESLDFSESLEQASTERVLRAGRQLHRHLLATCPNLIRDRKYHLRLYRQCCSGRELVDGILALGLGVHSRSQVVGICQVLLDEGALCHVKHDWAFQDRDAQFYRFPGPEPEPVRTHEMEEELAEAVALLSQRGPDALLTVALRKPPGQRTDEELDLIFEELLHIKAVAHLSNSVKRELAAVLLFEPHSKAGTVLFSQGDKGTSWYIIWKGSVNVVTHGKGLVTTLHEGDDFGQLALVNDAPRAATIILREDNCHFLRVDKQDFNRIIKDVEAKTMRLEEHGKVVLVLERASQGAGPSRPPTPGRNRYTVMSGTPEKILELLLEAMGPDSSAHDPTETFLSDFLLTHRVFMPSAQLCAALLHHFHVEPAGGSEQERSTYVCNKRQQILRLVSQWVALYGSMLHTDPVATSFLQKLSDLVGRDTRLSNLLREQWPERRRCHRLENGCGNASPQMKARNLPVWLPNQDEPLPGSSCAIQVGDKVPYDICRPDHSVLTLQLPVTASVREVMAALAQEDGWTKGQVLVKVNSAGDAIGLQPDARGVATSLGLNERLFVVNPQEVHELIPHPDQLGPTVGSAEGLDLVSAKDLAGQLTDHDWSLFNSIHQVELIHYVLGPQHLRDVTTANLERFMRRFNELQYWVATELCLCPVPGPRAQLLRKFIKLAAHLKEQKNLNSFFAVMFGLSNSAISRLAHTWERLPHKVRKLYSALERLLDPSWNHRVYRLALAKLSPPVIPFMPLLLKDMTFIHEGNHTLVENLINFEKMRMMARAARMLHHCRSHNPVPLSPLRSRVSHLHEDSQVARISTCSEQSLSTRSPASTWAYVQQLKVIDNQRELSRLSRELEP
EPAC1 ag – agonists of human EPAC1 | Potency, µM (doses to about 154 µM), hits mostly activators | actives 0.073% (n = 360,000) | EPAC1 agonist qHTS, biochemical assay; response scale: 100% = response to 6.5 mM cAMP; note: nearly all actives have a fitted effect of over 60% in size
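Multi-concentration qHTS readout: loss of Rap1B-bound BODIPY-GDP fluorescence driven by 100 nM EPAC1 with excess GDP (50 uM), monitored kinetically at room temperature; agonist response expressed relative to 6.5 mM cAMP.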
Numbers stand for hits; . = inactive; ? = inconclusive; / = no result given; [ ] = remark or other dose. Calls come from the whole dose curve; as a rule, active = well fitted curve in the direction sought with a large enough effect; inconclusive = small, poorly fitted or top-dose-only effect, or another doubt; inactive = no such curve, though single readings can be large; an effect the other way counts as inactive or inconclusive.

SMILES | EPAC2 agonist | HEK293 tox | USP1 inh | EPAC2 antag | EPAC1 antagonist | EPAC1 ag
Cc1ccccc1NS(=O)(=O)c1ccc2[nH]cc(C(=O)NCCc3ccccc3)c(=O)c2c1 | / | . | . | / | / | /
Oc1c(C=C2N=c3ccccc3=N2)sc(=S)n1-c1ccccc1 | . | . | . | . | . | .
O=C(NN=c1c(=O)c2ccccc2c1=O)c1ccccc1 | . | . | 32µM | . | . | .
COc1cccc(-n2ccnc2SCC(=O)Nc2c(C)cc(C)cc2C)c1 | / | . | . | / | / | /
c1ccc(-n2nnnc2-n2ccnc2)cc1 | 10µM | . | . | . | . | .
O=C1NC(=S)SC1=Cc1ccc(Cl)cc1 | . | ? | . | 50µM | ? | .
COc1ccc(N2C(=O)CC(Cc3ccccc3)C2=O)cc1 (centres undefined) | . | . | . | . | . | .
Nc1c(N2CCCC2)cc(Cl)c2nonc12 | ? | . | 15.8µM | ? | ? | .
COc1ccc(NC(=O)c2sc3nc4c(cc3c2N)CCCCCC4)cc1Cl | / | . | . | / | / | /
O=C(Cn1cc(SCc2ccc(F)cc2)c2ccccc21)N1CCCCCC1 | / | . | . | / | / | /
OC(c1cc(-c2cccc(Cl)c2)nc2ccccc12)C1CCCCN1 (centres undefined) | . | 10µM | ? | . | . | .
CC1=NN(c2nc(-c3ccccc3)cs2)C(=O)C1 | . | . | . | . | 79µM | .
CCOc1ccc(NC(=O)N2CC3CCCN3c3ccccc32)cc1 (centres undefined) | / | . | . | / | / | /
O=C(Nc1nc2ccccc2n1CCN1CCOCC1)c1ccc(COc2ccccc2Br)o1 | . | 3.55µM | . | . | . | .
O=C1C=CC2(O[C@H](c3ccccc3)[C@@H](c3ccccc3)O2)[C@H](Sc2ccccc2O)C1 | . | 4.47µM | . | . | . | .
O=C(NCC(c1ccc2c(c1)OCO2)N1CCN(c2ccccc2)CC1)C(=O)Nc1cccc(F)c1 (centres undefined) | / | . | . | / | / | /
CN(C)CCCN(C(=O)c1ccc(S(=O)(=O)N(C)C2CCCCC2)cc1)c1nc2ccc(F)cc2s1 | . | ? | . | . | . | .
Cn1nnnc1SCCCNCc1ccc(-c2ccc(F)c(Cl)c2)o1 | / | . | . | / | / | /
O=C1c2ccccc2-c2cccc(NS(=O)(=O)c3ccc(C(F)(F)F)cc3)c21 | . | . | 28.2µM | . | . | .
CC(C)CN(CC(C)C)C(=S)NC1CCCCC1 | . | 10µM | . | . | . | .
CCOC(=O)N(C)c1c(CC)nc2c(OCc3ccc(F)cc3)cccn12 | . | . | / | . | . | .
CC(=O)Nc1cccc(C(=O)/C=C/c2ccc(N(C)C)cc2)c1 | . | . | 5.6µM | . | . | .
CC1=CC(C)(C)NC(=S)N1C(C)c1ccccc1 (centres undefined) | . | 10µM | . | ? | . | .
COc1ccc(-c2nc(CN3CCC(C(=O)NCCCN4CCN(c5ccccc5F)CC4)CC3)c(C)o2)cc1OC | / | 13µM | . | / | / | /
Cc1ccc(COc2ccsc2-c2n[nH]c(=S)n2C)cc1 | . | . | . | . | . | .
SMILES | EPAC2 agonist | HEK293 tox | USP1 inh | EPAC2 antag | EPAC1 antagonist | EPAC1 ag
CCOc1ccc(NC(=O)CSc2nc(N)c(-c3ccccc3)c(=O)[nH]2)cc1 | . | . | . | . | . | .
CC1=CC(C)(C)NC(=S)N1c1ccc2ccccc2c1 | . | ? | . | . | . | .
CCN(CC)c1ccc(NC(=O)CN2C(=O)c3cccnc3Sc3ccccc32)c(C)c1 | / | . | . | / | / | /
Cc1c(Cl)cccc1NS(=O)(=O)c1ccc2c(c1)C1C=CCC1C(c1ccc(C(=O)O)cc1)N2 (centres undefined) | . | .[7.66 µM] | ? | . | 56µM | .
CCOC(=O)CSc1cccc2cccnc12 | . | 3.5µM | . | . | . | .
CC(Oc1ccc(-c2nnco2)cc1)C(=O)N1CCOCC1 (centres undefined) | . | . | . | . | . | 32µM
Cc1cn2c(=O)cc(COC(=O)c3ccc(NC(=O)c4ccccc4C)cc3)nc2s1 | / | . | . | / | / | /
CCc1cccc(NC(=O)c2ccc3c(=O)n4nc(Nc5ccccc5OC)sc4nc3c2)c1 | / | . | ? | / | / | /
CCCN1CCc2nc(N3CCN(c4ncccn4)CC3)ncc2C1 | / | . | . | / | / | /
O=C(c1ccncc1)N1N=C2CCCCCC2C1(O)C(F)(F)F (centres undefined) | . | . | . | . | . | .
O=C1C=CC2(C=C1)O[C@H](Cc1ccccc1)[C@@H](Cc1ccccc1)O2 | . | 2µM | . | . | . | .
COc1cccc(/C=N/Nc2ccc(S(=O)(=O)O)cc2)c1O | . | . | . | . | . | .
Cc1ccc(Nc2ccc(N3CCN(C(=O)c4ccc([N+](=O)[O-])cc4Cl)CC3)nn2)cc1 | / | . | ? | / | / | /
O=C(NCc1cc(C(F)(F)F)ccc1Cl)c1cccc2c1C(=O)c1ccc(N3CCOCC3)cc1S2(=O)=O | . | . | . | . | ? | .
Cc1cc(C)n(CC(=O)Nc2cc(F)ccc2F)c(=O)c1C#N | / | . | . | / | / | /
Cc1cccc(NC(=O)CSc2cccc3cccnc23)c1C | . | . | . | . | . | .
COC(=O)c1ccc(NC(=O)CSc2n[nH]c(CC(C)C)n2)cc1 | / | . | . | / | / | /
Cc1cccc(N2C(=O)CCSC23C(=O)N(Cc2ccc(F)cc2)c2ccccc23)c1 (centres undefined) | / | . | ? | / | / | /
Cc1ccc(NS(=O)(=O)c2cc([N+](=O)[O-])ccc2NNC(=S)Nc2cc(C)ccc2C)c(C)c1 | . | 11µM | . | . | . | .
C/C(C/C(C)=C1/SC(=S)NC1=O)=C1\SC(=S)NC1=O | . | . | ? | ? | 20µM | .
CN(C)c1ccc(/C=C2\SC(=O)N(CC(O)Cn3c4ccccc4c4ccccc43)C2=O)cc1 (centres undefined) | . | . | 13µM | . | . | ?
O=C(c1ccc(CSc2nc3ccncc3n2Cc2cccc(F)c2)cc1)N1CCCCCC1 | / | . | . | / | / | /
CC(=O)Nc1cccc(C(=O)/C=C/c2ccc[nH]2)c1 | . | . | . | . | . | .
CCCCC(=O)N(C)c1c(CC)nc2c(OCc3ccc(C(F)(F)F)cc3)cccn12 | . | . | / | 20µM | . | .
COCCN(CCOC)Cc1c(O)ccc2c1O/C(=C\c1ccc(C)o1)C2=O | . | . | 31.6µM | . | . | ?
CCOC(=O)CC1C(=O)NCCN1C(=O)c1cccc(C(F)(F)F)c1 (centres undefined) | . | . | . | 20µM | . | .
CCN(CC)Cc1c(O)ccc2c1O/C(=C\C=C\c1ccccc1)C2=O | . | . | 31.6µM | . | . | ?
COc1cccc(N2C(C(C)=O)=NN(c3ccccc3)C2c2ccc(N3CCOCC3)cc2)c1 (centres undefined) | . | . | . | . | . | .
